# Source: PubChem BioAssay AID1739 (National Center for Advancing Translational Sciences (NCATS), 2009)
# Results filed as inconclusive are left out. Entries that show only a call come without a potency. Active and inactive are the calls of the source. Calls come from the whole dose curve; as a rule, active = well fitted inhibition curve with a large enough effect; inconclusive = small, poorly fitted or top-dose-only effect; inactive = flat fitted curve, though single readings scatter.
# Assay: Counterscreen Assay for Enhancers of SMN2 Splice Variant Expression: Modulation of SMN1 Expression
# From the text: NIH Chemical Genomics Center [NCGC] NIH Molecular Libraries Probe Production centers Network [MLPCN] MLPCN Grant: R03 MH084179-01 Assay Submitter (PI): Elliot Androphy NCGC Assay Overview: Spinal muscular atrophy (SMA) is caused by insufficient levels of the survival motor neuron protein SMN. The SMN locus on chromosome 5q13 contains two inverted copies of SMN called SMN1 and SMN2 which are 99% identical at the amino acid level. SMN1 is a fully functional protein and SMN2 skips exon 7 90% of the time. Skipping of exon 7 produces non-functional protein product. 10% of the SMN2 protein includes exon 7 and is fully functional. In the SMA disease state, mutations in the SMN1 locus are the cause of the disease state. Because only 10% of SMN2 is of the fully functional form, it is not sufficient to overcome the deficiency produced by the loss of the SMN1 product. A therapy that either increase the amount of SMN2 product made or to increase the inclusion of exon 7 has been proposed for the treatment of SMA. We have designed an assay to identify small molecules that can increase the amount of functional SMN2 product by appending a luciferase reporter gene after the native SMN2 gene, such that inclusion of exon 7 in the expressed product places the luciferase sequence in frame, thus generating functional luciferase enzyme. […]
row,SMILES,Potency
1,CC[C@]1(O)CC(O[C@@H]2CC(N(C)C)C(O)C(C)O2)c2c(cc3c(c2O)C(=O)c2c(O)cccc2C3=O)C1C(=O)OC (some centres not stated),1.12 µM (active)
2,CCc1ccc2nc(N3CCC(C(=O)N4CCC5(CC4)OCCO5)CC3)sc2c1,inactive
